A selection: hits, their analogues and other compounds. The true share with any hit is near 4.1%.
tim23-1 inh = inhibits growth of tim23-1 mutant yeast. S. cerevisiae tim23-1 growth, BacTiter-Glo luminescence, 24 h. 330,000 compounds, 1.3% hits. inhibition, % at 20 µM;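 active = growth inhibition of the mutant yeast at or above 50%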;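 note: temperature-sensitive mutant grown at 25 °C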
NLRP3 yeast inh = NALP3 inhibition in yeast. Yeast reconstituted NLRP3/ASC/caspase-1, beta-gal luminescence, 24 h. inhibition, % at 10 µM. 330,000 compounds, 0.39% hits;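 active = inhibition of 50% or more; inactive = inhibition below 50%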
NALP1 inh = inhibitors of NALP1 inflammasome in yeast | 280,000 compounds, 0.61% hits | AID 2071 | S. cerevisiae NALP1/ASC/caspase-1 growth, X-gal OD620, 72 h | inhibition, % at 10 µM; in the data active = inhibition mostly above about 24%, no sharp cut-off; inactive = mostly below about 32%
TIM10 inh = inhibits growth of TIM10 yeast strain; S. cerevisiae TIM10 strain growth, BacTiter-Glo luminescence, 24 h; inhibition, % at 10 µM; 330,000 compounds, 1.4% hits; AID 463195;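 active = inhibition of 40% or more at the single tested concentration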;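 note: wild-type TIM10 isogenic control strain grown at permissive 25 °C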
tim10-1 inh = inhibits growth of tim10-1 mutant yeast. AID 463190. S. cerevisiae tim10-1 ts strain growth, BacTiter-Glo, 24 h. inhibition, % at 20 µM. 330,000 compounds, 2.2% hits;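 active = inhibition of at least 40%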;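 note: mutant grown at 25 °C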
tim23-1 conf = confirmation of tim23-1 mutant yeast growth inhibitors; shares compounds with tim23-1 inh; S. cerevisiae tim23-1 growth, BacTiter-Glo luminescence, 24 h; inhibition, % at 20 µM; 4,400 compounds, 83% hits; AID 463218;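 active = inhibition above about 39% in either of two replicate wells at 20 µM, limit read from the data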;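 note: temperature-sensitive tim23-1 mutant grown at 25 °C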
Numbers stand for hits; 0 = inactive; - = not tested or not shown.

SMILES | tim23-1 inh | NLRP3 yeast inh | NALP1 inh | TIM10 inh | tim10-1 inh | tim23-1 conf
COc1cc(/C=N/NC(=O)c2ccc(N)cc2)ccc1OC(=O)c1cccc(C)c1 | 65 | 0 | 0 | 0 | 0 | 73
CC1=NN(c2nc3ccccc3[nH]2)C(=O)C1Cc1ccccc1 (stereo unspecified) | 67.1 | 0 | 0 | 0 | 0 | 56.4
COc1ccc(N(C(=O)Cn2nnc(-c3ccc(F)cc3)n2)C(C)C(=O)NC2CCCC2)cc1OC (stereo unspecified) | 0 | 0 | 0 | 0 | 0 | -
CC(C)CNC(=O)CC(=O)N/N=C/c1ccc(F)cc1 | 0 | 0 | 0 | 0 | 0 | -
COC(=O)C1CCN(C(=O)c2ccc3nccnc3c2)CC1 | 0 | 0 | 0 | 0 | 0 | -
Cc1c(CCOC(=O)C23CC4CC(CC(C)(C4)C2)C3)sc[n+]1CC(=O)c1ccccc1 | 62.1 | 0 | 0 | 0 | 0 | 0
Clc1ccccc1CNc1ncnc2nc[nH]c12 | 0 | 0 | 0 | 0 | 0 | -
COc1cccc(CNc2ccc([N+](=O)[O-])cc2Cl)c1O | 58 | 0 | 0 | 0 | 0 | 65
CCCCSC1=C(C#N)C(c2ccccc2C)CC(=O)N1 (stereo unspecified) | 51 | 0 | 0 | 0 | 0 | 52
NC(=S)NNc1cccc(Cl)c1 | 60.2 | 0 | 0 | 0 | 0 | 60.7
C=CCNc1nc2ccccc2nc1NS(=O)(=O)c1ccc(Br)cc1 | 50 | 0 | 0 | 0 | 0 | 54
COc1ccc(N2C(=O)CC(Sc3n[nH]c(-c4cccc(C)c4)n3)C2=O)cc1 (stereo unspecified) | 0 | 0 | 0 | 0 | 0 | -
COc1cccc(-n2nnnc2SCC(=O)N2CCCc3ccccc32)c1 | 57.8 | 0 | 0 | 0 | 0 | 54.5
CCCCn1c(N)c(N(CCOC)C(=O)C2CCN(c3ncnc4sc(C)c(C)c34)CC2)c(=O)[nH]c1=O | 52.7 | 0 | - | 0 | 0 | 47.4
COc1ccc(NC(=O)c2ccc(NC(=O)c3cccs3)cc2)cc1 | 0 | 0 | 0 | 0 | 0 | -
COc1ccccc1C(=O)NC(=S)Nc1cccc2cc(O)ccc12 | 53.5 | 0 | 0 | 0 | 0 | 46.0
COC(=O)c1ccccc1NC(=O)c1ccccc1OC | 51.2 | 0 | 0 | 0 | 0 | 0
O=C(CCC(=O)c1cccs1)NCC(=O)Nc1ccc(F)c(F)c1F | 0 | 0 | - | 0 | 0 | -
O=C1c2ccccc2C(=O)C1c1ccccn1 | 0 | 0 | 0 | 0 | 0 | -
CCCC(=O)NC(c1ccccc1Cl)c1ccc2cccnc2c1O (stereo unspecified) | 50.5 | 0 | 0 | 0 | 0 | 52.9
Clc1ccccc1-c1ccc2ncnc(NCc3cccs3)c2c1 | 54 | 0 | - | 0 | 0 | 0
N#C/C(=C\c1ccc(Cl)cc1)C(=O)NC1CC1 | 56.3 | 0 | - | 0 | 0 | 51.6
CC(NC(=O)/C(C#N)=C/c1ccc(N2CCOCC2)cc1)c1ccccc1 (stereo unspecified) | 0 | 0 | 0 | 0 | 0 | -
CCOC(=O)c1sc(NC(=O)c2cccs2)cc1C | 55.4 | 0 | 0 | 0 | 0 | 77.8
COc1ccc(N=N/C(=C\O)C(=O)c2ccco2)cc1 | 50.0 | 0 | 0 | 0 | 0 | 58.2
SMILES | tim23-1 inh | NLRP3 yeast inh | NALP1 inh | TIM10 inh | tim10-1 inh | tim23-1 conf
c1csc(C(c2nnnn2C2CCCCC2)N2CCN(c3nc4ccccc4s3)CC2)c1 (stereo unspecified) | - | - | 0 | - | - | -
CC(C)Cn1c(-c2ccco2)nc2c(c(=O)c3ccccc3n2C)c1=O | 50 | 0 | 0 | 0 | 0 | 0
Cc1nc2ccc(NC(=O)c3ccc(Cl)c(NC(=O)c4cccs4)c3)cc2s1 | 0 | 0 | 0 | 0 | 0 | -
COc1ccc(NC(=O)C(Cl)=C(Cl)Cl)cn1 | 0 | 0 | 0 | 0 | 0 | -
COc1cc(-c2cc(-c3nnco3)c3ccccc3n2)cc(OC)c1OC | 0 | 0 | 0 | 0 | 0 | -
COc1ccc(Cl)cc1NC(=O)C(OC)c1ccccc1 (stereo unspecified) | 0 | 0 | 0 | 0 | 0 | -
CCN(CC)CCNC(=O)c1ccc(-n2c(C)cc3c2CCCC3=O)cc1 | 0 | 0 | 0 | 0 | 0 | -
CCCCCCOc1ccc(N2C(=O)CC(N3CCN(CCN=CC4=C(O)CC(C)(C)CC4=O)CC3)C2=O)cc1 (stereo unspecified) | 0 | 0 | 0 | 0 | 0 | -
Clc1cccc(CSc2nnc(-c3ccccn3)n2Cc2ccco2)c1 | 52 | 0 | 0 | 0 | 0 | 57
Cc1ccc(C(=O)N2c3ccccc3OCC2C)cc1 (stereo unspecified) | 0 | 0 | 0 | 0 | 0 | -
O=C(NC(=S)Nc1ccc(CN2CCOCC2)cc1)c1ccc(-c2ccc(Br)cc2)o1 | 0 | 0 | 0 | 0 | 0 | -
O=C(NN1C(=O)c2cc(Br)ccc2NC1c1cc(Br)cc(Br)c1O)c1ccncc1 (stereo unspecified) | 68 | 0 | 57 | 0 | 0 | 74
CCCOc1ccc(-c2csc(N)n2)cc1[N+](=O)[O-] | 57 | 0 | 0 | 0 | 0 | 57
O=C1C(=C(O)c2ccccc2)C(=O)c2ccccc21 | 0 | 0 | 0 | 0 | 0 | -
Cn1ccnc1SCC(=O)Nc1ccc2c(c1)OC(F)(F)O2 | 0 | 0 | 0 | 0 | 0 | -
O=C(N/N=C/c1coc2ccc(Cl)cc2c1=O)c1ccncc1 | 66 | 0 | 0 | 0 | 0 | 56
Cc1ccc(C(=O)NCC(=O)N2CCC(Cc3ccccc3)CC2)cc1 | 0 | 0 | 0 | 0 | 0 | -
CSC(SC)=C(C#N)C(=O)c1ccccc1 | 80.2 | 0 | 0 | 0 | 0 | 84.6
C/C(=N\Nc1cc(N2CCCCC2)nc(C)n1)c1ccc(Br)cc1 | 56.7 | 0 | 0 | 0 | 0 | 48.5
S=c1[nH]nc(COc2ccccc2)n1/N=C/c1cccc(Cl)c1Cl | 61 | 0 | 0 | 0 | 0 | 44
COc1ccc(CCC(=O)Nc2cccc(Cl)c2)cc1 | 59 | 0 | 0 | 0 | 0 | 65
O=C(CCc1ccccc1)NC(=S)Nc1ccccc1Br | 50 | 0 | 0 | 0 | 0 | 0
Cc1cccc(C2=NN(c3ccccc3)[C@H](CO)[C@H]2c2ccc(Cl)cc2)c1 | 51 | - | - | 0 | 0 | 0
c1ccc(-n2nc3c(ccc4cnnc43)[nH]2)cc1 | 53 | 0 | 0 | 0 | 0 | 50
O=C(CSc1ccsc1[N+](=O)[O-])N1CCN(c2ccccn2)CC1 | 0 | 0 | 0 | 0 | 0 | -
SMILES | tim23-1 inh | NLRP3 yeast inh | NALP1 inh | TIM10 inh | tim10-1 inh | tim23-1 conf
COc1ccc(/C=C2/NC(=O)N(CC(=O)Nc3cccc(C)c3)C2=O)cc1O | 0 | 0 | 0 | 0 | 0 | -
O=C(N/N=C/c1cc(Cl)cc(Cl)c1O)c1ccncc1 | 54 | 0 | 0 | 0 | 0 | 62
CNC(=S)N/N=C(\C)c1ccccc1 | 0 | 0 | 0 | 0 | 0 | -
CCOC(=O)C1=C(C2=CCCCC2)c2ccc(OC)cc2N(S(=O)(=O)C(F)(F)F)C1C(=O)OCC (stereo unspecified) | 53.2 | - | - | 0 | 0 | 39.5
COC1=CC(=O)c2ccccc2C1=O | 78 | 0 | - | 0 | 0 | 79
COC(=O)C1CCN(C(=O)c2cc(-c3ccc(Cl)s3)nc3ccccc23)CC1 | 52 | 0 | - | 0 | 0 | 52
CC1(C)CC(NC(=S)Nc2ccc([N+](=O)[O-])cc2)CC(C)(C)N1 | 0 | 0 | 0 | 0 | 0 | -

Screens (PubChem BioAssay)
